PubChem BioAssay

molecular target: NAD(+) hydrolase SARM1 (Homo sapiens) (UniProt Q6SZW1); experiment: blocking NAD cleavage by SARM1 SAM-TIR – cell lysate, NAD-Glo luminescence (AID 1508614); details: SAM-TIR HEK293T lysate NADase, at 1 µM, active compounds read high;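 note: higher remaining NAD means stronger inhibition of SARM1 NADase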
Sequence (Q6SZW1 whole entry, looked up): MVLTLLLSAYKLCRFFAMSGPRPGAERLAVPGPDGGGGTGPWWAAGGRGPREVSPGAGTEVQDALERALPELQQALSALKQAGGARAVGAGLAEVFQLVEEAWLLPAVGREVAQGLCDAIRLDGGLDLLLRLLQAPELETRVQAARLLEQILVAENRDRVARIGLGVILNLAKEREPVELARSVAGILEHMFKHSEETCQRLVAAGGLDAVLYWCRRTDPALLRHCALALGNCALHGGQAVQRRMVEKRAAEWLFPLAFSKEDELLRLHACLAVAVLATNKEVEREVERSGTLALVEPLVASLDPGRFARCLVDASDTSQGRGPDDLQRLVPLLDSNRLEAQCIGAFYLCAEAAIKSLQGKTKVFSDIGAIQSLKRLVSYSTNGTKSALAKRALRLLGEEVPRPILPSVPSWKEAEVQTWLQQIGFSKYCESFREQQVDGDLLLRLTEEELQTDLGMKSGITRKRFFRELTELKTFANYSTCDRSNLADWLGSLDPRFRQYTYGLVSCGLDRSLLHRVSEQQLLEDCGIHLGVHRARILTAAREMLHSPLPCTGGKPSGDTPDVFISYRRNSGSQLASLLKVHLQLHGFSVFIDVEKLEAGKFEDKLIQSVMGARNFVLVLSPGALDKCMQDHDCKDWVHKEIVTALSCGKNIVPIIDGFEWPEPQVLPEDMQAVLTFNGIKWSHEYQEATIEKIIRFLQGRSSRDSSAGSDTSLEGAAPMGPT

Remaining NAD, inactive:
Cc1c(Cl)cccc1Nc1ccccc1C(=O)O 10 nM
NCCS 10 nM
Cc1cc(C(C)(C)C)cc(C)c1CC1=NCCN1 10 nM
CN1CCN(CC(=O)N2c3ccccc3C(=O)Nc3cccnc32)CC1 10 nM
CC(CN(C)C)CN1c2ccccc2CCc2ccccc21 (centres undefined) 10 nM
COC(=O)Nc1nc2ccc(Sc3ccccc3)cc2[nH]1 10 nM
CC(C)NC[C@@H](O)COc1cccc2ccccc12 10 nM
CCOC(=O)C1=C[C@]2(CC)CCCN3CCc4c(n1c1ccccc41)[C@@H]32 10 nM
CC1(C)NC(=O)N(c2ccc([N+](=O)[O-])c(C(F)(F)F)c2)C1=O 10 nM
CN1CCC(OC(c2ccccc2)c2ccccc2)CC1 10 nM
CN(C)CCCN1c2ccccc2Sc2ccccc21 10 nM
CC(=O)Oc1ccccc1C(=O)O 10 nM
CCCCC1C(=O)N(c2ccccc2)N(c2ccccc2)C1=O 10 nM
NC[C@H](O)c1ccc(O)c(O)c1 10 nM
Clc1ccc2c(c1)CCc1cccnc1C2=C1CCNCC1 10 nM
Nc1ccc(S(=O)(=O)Nc2ccnn2-c2ccccc2)cc1 10 nM
CC1(C)O[C@@H]2C[C@H]3[C@@H]4C[C@H](F)C5=CC(=O)CC[C@]5(C)[C@H]4[C@@H](O)C[C@]3(C)[C@]2(C(=O)CO)O1 10 nM
Cc1onc(-c2ccccc2)c1C(=O)N[C@@H]1C(=O)N2[C@@H]1SC(C)(C)[C@@H]2C(=O)O 10 nM
CN1CCCN=C1COC(=O)C(O)(c1ccccc1)C1CCCCC1 (centres undefined) 10 nM
O=C1CCc2cc(OCCCCc3nnnn3C3CCCCC3)ccc2N1 10 nM
CC(=O)OC(C)C[N+](C)(C)C (centres undefined) 10 nM
C[C@](N)(Cc1ccc(O)c(O)c1)C(=O)O 10 nM
C[C@@](Cc1ccc(O)c(O)c1)(NN)C(=O)O 10 nM
Clc1ccc(C(c2ccccc2Cl)C(Cl)Cl)cc1 (centres undefined) 10 nM
CC(=O)OCC1=C(C(=O)O)N2C(=O)[C@@H](NC(=O)Cc3cccs3)[C@H]2SC1 10 nM
C[N+]1(C)[C@@H]2CC(OC(=O)[C@H](CO)c3ccccc3)C[C@H]1[C@@H]1O[C@@H]12 (some centres undefined) 10 nM
Cn1cnc2c1c(=O)[nH]c(=O)n2C 10 nM
NCCS(=O)(=O)O 10 nM
CCN(CC)Cc1cc(Nc2ccnc3cc(Cl)ccc23)ccc1O 10 nM
COc1ccc2c(c1)c(CC(=O)OCC(=O)O)c(C)n2C(=O)c1ccc(Cl)cc1 10 nM
CC/C(=C(/CC)c1ccc(O)cc1)c1ccc(O)cc1 10 nM
c1ccc(CN(CC2=NCCN2)c2ccccc2)cc1 10 nM
O=C(O)c1cccnc1Nc1cccc(C(F)(F)F)c1 10 nM
CC(=O)O[C@]1(C(C)=O)CC[C@H]2[C@@H]3C=C(Cl)C4=CC(=O)[C@@H]5C[C@@H]5[C@]4(C)[C@H]3CC[C@@]21C 10 nM
C[C@H](N)[C@H](O)c1cccc(O)c1 10 nM
CN1CCN(C(c2ccccc2)c2ccccc2)CC1 10 nM
CC1=C(C(=O)O)N2C(=O)[C@@H](NC(=O)[C@H](N)C3=CCC=CC3)[C@H]2SC1 10 nM
Oc1c(Cl)cc(Cl)c(Cl)c1Cc1c(O)c(Cl)cc(Cl)c1Cl 10 nM
C=C[C@@]1(C)CC(=O)[C@]2(O)[C@@]3(C)[C@@H](O)CCC(C)(C)[C@@H]3[C@H](O)[C@H](OC(C)=O)[C@@]2(C)O1 10 nM
